The results in this text go back to PubChem BioAssay (EPA / NIEHS).

Several values for one entry are separate records, joined by “and”; a condition that tells them apart may be missing. Equal values may be shown once. Where a structure was tested more than once in an assay, its records may differ in their call. Activity calls are given as the source filed them. Rule for the calls: active = hit-call score of the fitted dose curve at least 0.9, where 1 is the maximum; inactive = score below 0.9.

Assay [1] is described as follows: ATG_PBREM_CIS: Attagene CIS-FACTORIAL HepG2 Assay for human Phenobarbital-responsive Enhancer Module (PBREM) (AID 2282955). The following applies: HepG2 PBREM cis-reporter, Attagene multiplexed transcription; actives raise or lower the signal. A digest of the protocol:
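Endogenous transcription factors in human liver HepG2 cells drive a PBREM cis-element reporter, whose transcript level after 24 h treatment is quantified by RT-PCR with capillary electrophoresis; activity fitted in both directions against DMSO.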

Assay [2] deals with Paired box protein Pax-6 (Homo sapiens) (UniProt P26367). Description: ATG_Pax6_CIS: Attagene CIS-FACTORIAL HepG2 Assay for human Paired Box 6 (PAX6) (AID 2282956). The following applies: HepG2 CIS-FACTORIAL PAX6 reporter transcription, RNA readout; actives raise or lower the signal. A digest of the protocol: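 HepG2 cells transiently transfected with multiplexed cis-promoter reporter units (endogenous TF activity) were dosed for 24 h. Reporter mRNA was quantified by RT-PCR, 6-FAM labeling, HpaI digestion and capillary electrophoresis; bidirectional fitting versus DMSO baseline.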
Paired box protein Pax-6 (Homo sapiens), sequence (P26367 whole entry, looked up): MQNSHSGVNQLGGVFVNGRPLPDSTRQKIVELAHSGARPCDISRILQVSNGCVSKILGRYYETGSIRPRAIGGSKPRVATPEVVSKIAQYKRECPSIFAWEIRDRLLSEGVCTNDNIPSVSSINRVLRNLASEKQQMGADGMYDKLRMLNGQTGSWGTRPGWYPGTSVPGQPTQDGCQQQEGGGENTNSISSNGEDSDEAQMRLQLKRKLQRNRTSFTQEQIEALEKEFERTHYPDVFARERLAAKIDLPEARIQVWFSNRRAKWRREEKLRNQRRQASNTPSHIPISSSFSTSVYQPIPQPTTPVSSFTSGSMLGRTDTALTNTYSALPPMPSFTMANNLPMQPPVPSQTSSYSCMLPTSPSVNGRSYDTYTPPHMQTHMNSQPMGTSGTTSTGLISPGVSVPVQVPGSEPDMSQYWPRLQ

Assay [3] in a line: ATG_PXRE_CIS: Attagene CIS-FACTORIAL HepG2 Assay for human Pregnane X Receptor Element (PXRE) (AID 2282957). The following applies: HepG2 Attagene CIS-FACTORIAL PXRE reporter, mRNA; actives raise or lower the signal. A digest of the protocol: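 Multiplexed cis-reporter assay in transiently transfected human HepG2 cells; 24 h chemical exposure. Reporter transcripts quantified by RT-PCR with fluorescent labeling and capillary electrophoresis.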

A short description of assay [4]: ATG_PPRE_CIS: Attagene CIS-FACTORIAL HepG2 Assay for human Peroxisome Proliferator-activated Response Element (PPRE) (AID 2282958). The settings on record: HepG2 PPRE cis-element reporter, Attagene transcription factor profiling; actives raise or lower the signal. A digest of the protocol:
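HepG2, transient MRTU transfection (cis promoter elements, endogenous TFs). 24 h dosing. RNA → oligo(dT) RT → PCR → 6-FAM primer extension → HpaI digest → CE. Bidirectional fit vs DMSO.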

A short description of assay [5]: ATG_RORE_CIS: Attagene CIS-FACTORIAL HepG2 Assay for human RAR-related Orphan Receptor Element (RORE) (AID 2282959). The following applies: HepG2 Attagene cis-factorial RORE reporter, mRNA; actives raise or lower the signal. A digest of the protocol:
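Transient MRTU transfection of human HepG2 liver cells (FuGene 6); 24 h compound exposure; TriZol RNA, oligo(dT) RT, PCR, FAM labeling, HpaI cut, CE fragment analysis. DMSO = negative control/baseline.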

The nature of assay [6]: ATG_SREBP_CIS: Attagene CIS-FACTORIAL HepG2 Assay for human Sterol Regulatory Element Binding (SREBP) (AID 2282962). The settings on record: HepG2 Attagene cis-factorial SREBP reporter, mRNA; actives raise or lower the signal. The essentials: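 HepG2 cells transiently transfected with multiplexed cis-element reporter units report endogenous transcription factor activity. After 24 h of chemical exposure, reporter mRNA was quantified by RT-PCR, 6-FAM labelling, HpaI digestion and capillary electrophoresis; bidirectional fits used DMSO as baseline.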

The target of assay [7] is Signal transducer and activator of transcription 3 (Homo sapiens) (UniProt P40763). Nature of the assay: ATG_STAT3_CIS: Attagene CIS-FACTORIAL HepG2 Assay for human Signal Transducer and Activator of Transcription 3 (STAT3) (AID 2282963). The settings on record: HepG2, Attagene cis-factorial STAT3 reporter transcription; actives raise or lower the signal. The essentials: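 Endogenous STAT3-responsive cis-element activity was read in transiently transfected HepG2 cells after 24 h treatment. Reporter transcripts were quantified via RT-PCR and capillary electrophoresis, with DMSO as negative control and bidirectional curve fitting.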
Signal transducer and activator of transcription 3 (Homo sapiens), sequence (P40763 whole entry, looked up): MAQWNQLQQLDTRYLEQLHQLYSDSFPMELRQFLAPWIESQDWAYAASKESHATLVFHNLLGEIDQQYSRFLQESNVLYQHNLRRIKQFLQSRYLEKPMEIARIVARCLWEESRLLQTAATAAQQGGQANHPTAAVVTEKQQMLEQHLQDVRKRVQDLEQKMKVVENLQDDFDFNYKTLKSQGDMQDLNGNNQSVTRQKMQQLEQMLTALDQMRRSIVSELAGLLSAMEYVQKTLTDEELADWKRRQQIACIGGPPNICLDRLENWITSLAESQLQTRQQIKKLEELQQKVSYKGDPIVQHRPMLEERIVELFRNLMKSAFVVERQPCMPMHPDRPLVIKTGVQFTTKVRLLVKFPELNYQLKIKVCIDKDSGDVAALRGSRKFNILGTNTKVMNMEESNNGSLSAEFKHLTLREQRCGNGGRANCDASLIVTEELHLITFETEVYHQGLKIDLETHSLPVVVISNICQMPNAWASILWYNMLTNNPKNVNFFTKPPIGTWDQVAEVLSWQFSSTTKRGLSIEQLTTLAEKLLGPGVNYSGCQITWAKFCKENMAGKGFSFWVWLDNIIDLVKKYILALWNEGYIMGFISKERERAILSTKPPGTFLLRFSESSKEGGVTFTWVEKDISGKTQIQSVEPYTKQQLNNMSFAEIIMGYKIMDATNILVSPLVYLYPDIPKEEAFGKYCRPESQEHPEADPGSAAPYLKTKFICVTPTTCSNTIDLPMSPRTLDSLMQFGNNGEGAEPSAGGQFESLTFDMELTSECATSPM

Assay [8] is described as follows: ATG_TA_CIS: Attagene CIS-FACTORIAL HepG2 Assay for human TA Basal Promoter (AID 2282964). The following applies: HepG2 Attagene CIS-factorial TA basal promoter reporter; actives raise or lower the signal. A digest of the protocol: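 Fluorescence from labelled RT-PCR reporter fragments, separated by capillary electrophoresis, gives the signal. Cells: HepG2 transiently carrying multiple reporter units, 24 h chemical dosing. Gain or loss relative to DMSO.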

The target of assay [9] is Transcription factor Sp1 (Homo sapiens) (UniProt P08047). Nature of the assay: ATG_Sp1_CIS: Attagene CIS-FACTORIAL HepG2 Assay for human Specificity Protein 1 (Sp1) (AID 2282961). The settings on record: HepG2 Sp1 cis-reporter transcription, actives raise or lower the signal. A digest of the protocol: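 Transient MRTU-transfected HepG2, 24 h compound exposure. Total RNA → oligo(dT) RT → PCR of reporter → 6-FAM primer extension → HpaI digest → CE. Endpoint fitted both directions vs DMSO.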
Transcription factor Sp1 (Homo sapiens), sequence (P08047 whole entry, looked up): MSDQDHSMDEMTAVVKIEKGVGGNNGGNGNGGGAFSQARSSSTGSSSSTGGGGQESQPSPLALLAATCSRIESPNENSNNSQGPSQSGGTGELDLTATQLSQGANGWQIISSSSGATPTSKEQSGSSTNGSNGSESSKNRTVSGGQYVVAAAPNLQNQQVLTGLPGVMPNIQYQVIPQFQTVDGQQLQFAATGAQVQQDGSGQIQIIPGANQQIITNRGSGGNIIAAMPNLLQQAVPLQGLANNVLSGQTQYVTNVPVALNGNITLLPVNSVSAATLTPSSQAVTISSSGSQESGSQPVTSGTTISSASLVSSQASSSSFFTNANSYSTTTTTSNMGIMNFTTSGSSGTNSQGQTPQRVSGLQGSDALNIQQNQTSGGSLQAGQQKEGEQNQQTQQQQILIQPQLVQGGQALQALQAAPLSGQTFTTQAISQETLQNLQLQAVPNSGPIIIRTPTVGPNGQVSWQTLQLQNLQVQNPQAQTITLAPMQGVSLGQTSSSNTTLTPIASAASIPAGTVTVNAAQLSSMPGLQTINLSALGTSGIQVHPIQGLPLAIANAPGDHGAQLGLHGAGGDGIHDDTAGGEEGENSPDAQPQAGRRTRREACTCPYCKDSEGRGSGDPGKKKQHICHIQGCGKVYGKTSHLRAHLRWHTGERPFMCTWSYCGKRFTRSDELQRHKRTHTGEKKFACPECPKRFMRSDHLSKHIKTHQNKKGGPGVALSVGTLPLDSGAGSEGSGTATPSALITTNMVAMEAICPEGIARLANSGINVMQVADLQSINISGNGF

Assay [10] is described as follows: ATG_Sox_CIS: Attagene CIS-FACTORIAL HepG2 Assay for human SRY-box transcription factor (SOX) (AID 2282960). The following applies: HepG2 Attagene cis-factorial SOX reporter, mRNA; actives raise or lower the signal. The essentials:
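Endogenous factor activity in human liver HepG2 cells carrying transfected cis-regulated reporter units. RNA taken 24 h post-dose, reverse-transcribed, PCR-amplified and sized by capillary electrophoresis. Gain or loss of signal fitted relative to DMSO.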

In the case of `OC1CCCCC1`, the result in assay [1], in assay [2], in [3], in [4], in assay [5] and in [6] was inactive. In addition, the result in assay [7] and in assay [8] was inactive.

On to `O=C(O)c1ccccc1C(c1ccc(O)cc1)c1ccc(O)cc1`, for which the outcome in [1], in [2], in assay [4], in [5], in [6] and in assay [7] was inactive. Moreover, in assay [8], the compound was called inactive. For the same compound, in [3], the AC50 (commonly the concentration giving half of the maximal activity seen) is 44.9 µM (active) [middle of 4 runs].

As for `CC(C)(C)c1cccc(C(C)(C)C)c1O`, the result in [1], in [3], in assay [4], in assay [6], in assay [7] and in assay [8] was inactive. Further, the AC50 was 162 µM (active) in assay [2] and 165 µM (active) in assay [9].

In the case of `CC(=O)CC(C)(C)O`, the outcome in assay [2], in [3], in [4], in assay [5], in assay [9] and in assay [6] was inactive. Further, the compound was classed as inactive in [7] and in [8]. Moreover, the AC50 in assay [3] was 25 µM (active).

Turning to `c1ccc2c(c1)ccc1ccccc12`, the result in [1], in assay [2], in assay [4], in [5], in assay [6] and in assay [7] was inactive. In assay [8], the compound was classed as inactive. The AC50 in assay [3] is 58.4 µM (active).

On to `CC(=O)NC1(c2cccc(F)c2)CCN(CC[C@@]2(c3ccc(Cl)c(Cl)c3)CN(c3ccccc3)C(=O)CO2)CC1`, for which the AC50 in assay [1] was 56.2 µM (active); in assay [2], 26 µM (active); in [3] it was 1.42 µM (active); in [4], 55.6 µM (active); in assay [5] it was 50.2 µM (active); in assay [6], 8.79 µM (active). Besides, the AC50 in [8] was 16.8 µM (active). For the same compound, the result in assay [7] was inactive.

As for `Cc1oc(-c2ccccc2)nc1CCOc1ccc(C[C@H](Nc2ccccc2C(=O)c2ccccc2)C(=O)O)cc1`, in [2], the AC50 is 14.4 µM (active). Moreover, the call in [3], in [5], in assay [6], in assay [7] and in assay [8] was inactive.

On to `CC(C)CCCCCCOC(=O)CCCCC(=O)OCCCCCCC(C)C`, for which the result in assay [2], in assay [4], in [9], in [6], in assay [7] and in assay [8] was inactive. Besides, the AC50 in assay [3] is 100 µM (active).

On to `CCCCC(CC)COC(=O)CCCCC(=O)OCC(CC)CCCC` (stereo not given), for which the result in assay [1], in assay [2], in assay [3], in [4], in assay [5] and in [6] was inactive. In addition, the compound was called inactive in assay [7] and in [8].

Turning to `N#C[C@@H]1CC(F)(F)CN1C(=O)CNC1CC2CCC(C1)N2c1ncccn1` (stereo not given in full), the result in assay [2], in [4], in assay [5], in assay [9], in [6] and in assay [7] was inactive. The compound was called inactive in [8]. Also, the AC50 in [3] is 75.6 µM (active).

As for `Cc1cc(CCN2CCN(c3nsc4ccccc34)CC2)cc2c1NC(=O)CC2(C)C`, the half-maximal activity concentration (AC50) in [1] is 6.35 µM (active); in [3] it was 1.16 µM (active); in assay [5], 6.32 µM (active); in [9] it was 14.7 µM (active). The outcome in assay [2], in assay [10], in [6], in assay [7] and in [8] was inactive.

Turning to `CC[C@H](c1ccc(O)cc1)[C@@H](CC)c1ccc(O)cc1`, the result in assay [1], in assay [2], in assay [4], in [5], in [6] and in assay [7] was inactive. Further, the result in assay [8] was inactive. For the same compound, the AC50 in [3] was 3.02 µM (active) [middle of 4 runs].

In the case of `CC(O)CO` (stereo not given), the outcome in [2], in [3], in assay [4], in assay [5], in assay [6] and in assay [7] was inactive. Further, the call in assay [8] was inactive.

Consider `CCc1ccc(CCOc2ccc(CC3SC(=O)NC3=O)cc2)nc1` (stereo not given), for which the result in assay [1], in assay [2], in assay [5], in assay [6], in assay [7] and in assay [8] was inactive. Besides, the half-maximal activity concentration (AC50) in assay [3] is 6.6 µM (active) and 1.59 µM (active); in assay [6], 26.2 µM (active).

Consider `CN(C)C=O`, for which the result in assay [1], in assay [2], in assay [3], in assay [5], in assay [10] and in [9] was inactive. For the same compound, the compound was classed as inactive in assay [6], in assay [7] and in assay [8].

Turning to `NC(=O)N(O)[C@@H]1C=C[C@H](Oc2cccc(Oc3ccc(F)cc3)c2)C1`, the AC50 is 33 µM (active) in assay [2], 12.9 µM (active) in assay [3], 18.2 µM (active) in assay [5] and 18.3 µM (active) in [6]. For the same compound, the compound was called inactive in assay [4], in assay [7] and in [8].

In the case of `Oc1cc2ccccc2c2ccccc12`, the result in assay [2], in assay [4], in assay [5], in assay [9], in assay [6] and in assay [7] was inactive. The compound was called inactive in [8]. Further, in [3], the half-maximal activity concentration (AC50) was 3.71 µM (active).

Turning to `CCN(CC)CCNc1ccc(CNC=O)c2sc3ccc(OC)cc3c(=O)c12`, the compound was called inactive in assay [2], in assay [3], in [4], in [6], in assay [7] and in assay [8].

On to `C[C@@H]1C[C@H]2[C@@H]3CCC4=CC(=O)C=C[C@]4(C)[C@@]3(F)[C@@H](O)C[C@]2(C)[C@@]1(O)C(=O)COP(=O)(O)O`, for which the outcome in assay [2], in assay [3], in assay [4], in assay [5], in assay [10] and in assay [6] was inactive. Besides, the outcome in [7] and in [8] was inactive. In addition, in assay [3], the AC50 was 25.9 µM (active).

On to `COCC(C)O` (stereo not given), for which the call in assay [2], in assay [3], in assay [9], in assay [6], in assay [7] and in assay [8] was inactive.
